Measurements: PubChem BioAssay AID1903 (Southern Research Specialized Biocontainment Screening …, 2009)
About 1,200 (0.39%) of roughly 310,000 compounds were called active. How the calls were made is not given here. Not all results are given here. Entries with a potency or affinity are not part of this list.

target: Large T antigen (Simian virus 40) (UniProt P03070); experiment: TAg ATPase/helicase activity blockers – biochemical (AID 1903); settings: SV40 large T antigen ATPase/helicase inhibition assay; at 20 µM; stronger effect = higher value
Sequence (P03070 whole entry, looked up): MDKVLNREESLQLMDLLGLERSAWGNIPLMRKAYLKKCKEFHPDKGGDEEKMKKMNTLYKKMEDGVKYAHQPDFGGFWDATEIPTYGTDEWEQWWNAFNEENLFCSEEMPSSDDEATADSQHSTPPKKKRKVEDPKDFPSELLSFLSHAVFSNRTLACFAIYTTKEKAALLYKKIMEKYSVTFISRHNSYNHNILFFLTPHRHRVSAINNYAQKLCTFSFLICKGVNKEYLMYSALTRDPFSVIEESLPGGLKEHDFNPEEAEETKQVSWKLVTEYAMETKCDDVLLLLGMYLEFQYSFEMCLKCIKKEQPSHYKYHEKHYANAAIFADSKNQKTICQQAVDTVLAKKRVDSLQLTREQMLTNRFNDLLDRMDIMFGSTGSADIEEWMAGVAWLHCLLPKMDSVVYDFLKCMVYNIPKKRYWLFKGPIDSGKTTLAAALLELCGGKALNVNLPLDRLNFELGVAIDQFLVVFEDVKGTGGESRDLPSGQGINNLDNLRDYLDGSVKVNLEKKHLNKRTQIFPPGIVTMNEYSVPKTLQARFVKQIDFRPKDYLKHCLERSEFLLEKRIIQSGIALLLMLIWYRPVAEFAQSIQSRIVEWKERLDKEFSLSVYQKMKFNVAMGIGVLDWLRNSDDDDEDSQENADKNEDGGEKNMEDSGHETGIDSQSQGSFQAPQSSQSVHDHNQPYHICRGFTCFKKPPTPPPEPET

inhibition, inactive:
COC(C/C=C/[C@@H](O)[C@H](C)OCc1ccccc1)OC 7.24%
COc1cc2[nH]c(=O)n(CCCCCC(=O)NCCCN3CCOCC3)c(=O)c2cc1OC 9.95%
Nc1c(N)c2ccccc2oc1=O 3.21%
O=C1CCC(C(=O)NCCN2C(=O)S/C(=C\c3cccnc3)C2=O)=NN1 9.31%
COc1cc(/C=C2/NC(=O)N(CC(=O)Nc3cccc(C)c3)C2=O)ccc1OCC(N)=O 6.55%
CCOC(=O)c1[nH]c2ccccc2c1NC(=S)Nc1ccccc1C 35.3%
CCOC(=O)c1[nH]c2ccccc2c1N=CN(CC)CC 13.2%
CCCn1c(SCc2nc(N)nc(N3CCCCC3)n2)nc2c1c(=O)n(C)c(=O)n2C 27.3%
CC1=NOC(=O)/C1=C\c1ccc(-c2ccc(Br)cc2C(=O)O)o1 37.7%
CC1=NOC(=O)/C1=C\c1ccc(-c2cccc(Cl)c2)o1 2.49%
CC(C)N1C(=O)S/C(=C\c2ccc(-c3ccc(Cl)c(C(=O)O)c3)o2)C1=O 31%
CC1=NOC(=O)/C1=C\c1ccc(-c2ccc(Br)cc2)o1 11.9%
CC1=NOC(=O)/C1=C/c1ccc(-c2ccc(Cl)cc2)o1 29.9%
O=C(O)c1cc(-c2ccc(/C=C3\NC(=O)N(c4ccccc4)C3=O)o2)ccc1Cl 22.8%
Cc1ccc(NCC(=O)Nc2cccc(F)c2)cc1S(=O)(=O)N1CCCCCC1 30.7%
O=C(Cc1cccs1)Nc1nnc(SCc2ccc(C(F)(F)F)cc2)s1 21%
O=C(c1cnn2c(C(F)(F)F)cc(-c3ccccc3)nc12)N1CCOCC1 2.03%
CN(/N=C/Cc1nnnn1-c1ccc(Cl)cc1)c1ccccc1 12.9%
Fc1ccc2c(c1)C(c1ccncc1)=NNC(c1ccc(Cl)cc1)=N2 -2.03%
CCOc1ccc(S(=O)(=O)NCCC(=O)NC2CCCCC2)cc1 6.66%
CCC(C)CCN1C(N(C)C)=NC[C@@H]1CC(C)C (some centres not stated) -8.26%
COc1cc(OC)c(NS(=O)(=O)c2ccc(Cl)c(C(=O)OC(C)C(=O)N3CCCC3)c2)cc1Cl (configuration not stated) 0.34%
NS(=O)(=O)c1ccc(N/N=C/c2ccccn2)c([N+](=O)[O-])c1 9%
NS(=O)(=O)c1ccc(N/N=C/c2ccc(O)cc2O)c([N+](=O)[O-])c1 14.4%
O=C(CCC1COc2ccccc2O1)NCc1ccco1 (configuration not stated) 9.35%
Cc1cc(=O)c2c(O)c(O)ccc2o1 27.4%
CC(=O)c1cc2cc(O)ccc2o1 3.38%
O=C(CCNC(=O)C1CCN(S(=O)(=O)c2ccccc2)CC1)NCc1ccncc1 18.3%
CCCCCCn1c(N(CC)CC)nc2c1c(=O)[nH]c(=O)n2C 19.9%
Oc1cccc(/C=N/Nc2ccc(Cl)nn2)c1 1.08%
Oc1c(Br)cc(/C=N/Nc2ccc(Cl)nn2)cc1Br 31.9%
O=C(O)c1ccc(/C=N/Nc2ccc(C(F)(F)F)cn2)cc1 4.16%
Oc1ccc(/C=N/Nc2ccc(C(F)(F)F)cn2)cc1 35.9%
CCOC(=O)C1CCCN(c2c(N3CCC(N4CCCCC4)CC3)c(=O)c2=O)C1 (configuration not stated) 0.55%
CN1CCN(S(=O)(=O)c2cccc(C(=O)Nc3ccccc3N3CCOCC3)c2)CC1 8.67%
CCC(C)NC(=O)CN(c1ccc(Cl)c(Cl)c1)S(C)(=O)=O (configuration not stated) 2.27%
COc1cccc(OC)c1C(=O)NNS(=O)(=O)c1ccc2ccccc2c1 4.3%
O=[N+]([O-])c1ccc(Cl)cc1Sc1nc2ccccc2o1 3.7%
O=[N+]([O-])c1ccc(CSc2nc3ccccc3o2)cc1 1.36%
Cc1nc(CCNC(=O)CC2C(=O)NCCN2CC(C)(C)C)nc2c1CCC2 (configuration not stated) 17.9%
CC(=O)N1CCN(S(=O)(=O)c2cccc(C(=O)Nc3ccc(C)cn3)c2)CC1 10.6%
Cc1c(O)ccc2c(CN3CCN(Cc4ccccc4)CC3)cc(=O)oc12 20.2%
O=c1cc(CN2CCOCC2)c2ccc(O)c(O)c2o1 31.2%
COc1ccc(OC)c(C(=O)c2coc3ccc(O)c(CN(C)C)c23)c1 7.95%
CCCc1cc(N2CCN(C(=O)c3ccco3)CC2)n2c(nc3ccccc32)c1C#N 14.7%
Cc1ccc(S(=O)(=O)Nc2ccc(N3CCN(C)CC3)nc2)cc1 15.7%
COc1ccc2c(OC)c3ccoc3nc2c1OC 6.26%
COc1cc2nc3occc3c(OC)c2cc1OC 19.9%
CCn1nc(C)c(CN2CCCCC2C(=O)Nc2ccc(Oc3cccnc3)cc2)c1C (configuration not stated) 13.5%
CC(Oc1ccc2ccc(=O)oc2c1)C(=O)N1CCOCC1 (configuration not stated) 29.2%
O=Nc1c(O)[nH]c2ccc(F)cc12 3.33%
Cc1ccc2[nH]c(O)c(N=O)c2c1 1.83%
Cn1c(=O)c2sccc2n2c(CCCC(=O)N3CCCCC3)nnc12 7.77%
CN1c2cccc3cccc(c23)N(C)C1(C)C 23%
CN1C(=O)N(C)c2ccc(C=O)c3cccc1c23 1.16%
O=C(CCN1CCN(c2ccccn2)CC1)Nc1ccc(F)cc1 2.77%
COc1ccc(NC(=O)CCN2CCN(S(=O)(=O)c3ccc(C(C)C)cc3)CC2)cc1 14.9%
CC(=O)Nc1ccc(NC(=O)CN2CCN(c3ccccn3)CC2)cc1 0.46%
COc1ccc(NC(=O)CCN2CCN(S(=O)(=O)c3ccc(OC)cc3)CC2)cc1 6.07%
Cc1ccc(C(=O)Nc2ccc(N3CCOCC3)nc2)cc1 1.46%
COc1ccc(NC(=O)c2ccc(N3CCOCC3)nc2)cc1 6.11%
CCN(CC)CCn1c2c(c(SCC(=O)Nc3ccc4c(c3)OCO4)nc1=O)CCC2 8.82%
O=C(O)C1=C[C@H](c2ccc3c(c2)OCO3)C[C@H](OCc2ccc(CO)cc2)O1 9.17%
COc1ccccc1-c1cc(C(F)(F)F)nc(S(=O)(=O)CCCC(=O)NCc2ccc(F)cc2)n1 23.6%
CCOc1ccc(C(=O)CCc2nc3ccccc3s2)cc1 17.3%
CCOC(=O)/C(C#N)=C/c1c(N2CCN(c3ccccc3)CC2)nc2c(C)cccn2c1=O 2.5%
COc1cc(Cl)c(C)cc1Nc1ncccn1 5.51%
CCCCCNC(=O)Cn1c(=O)c2c(ncn2CC(C)C)n(Cc2ccccc2)c1=O 9.03%
O=C(CSc1nnc(NC(=O)c2c(F)cccc2F)s1)NCc1ccccc1 9.61%
COCCn1c(=O)[nH]c2cc(C(=O)NCCN3CCN(c4ccccc4)CC3)ccc2c1=O 0.98%
O=S(=O)(NC1=NCCCCC1)c1ccc2ccccc2c1 7.96%
O=S(=O)(Nc1nc2c(s1)CCCC2)c1ccc2ccccc2c1 21.8%
Nc1nc2cc(S(=O)(=O)NC3=NCCCCC3)ccc2s1 37.1%
CCc1ccc(C(=O)OCC(=O)Nc2cccc(S(=O)(=O)NC3=NCCCCC3)c2)cc1 23%
CC1CC(=O)C2=C(C1)Nc1ccccc1N(C(=O)COc1ccccc1)C2c1ccco1 (configuration not stated) 5.78%
CCN(CC)Cc1c(O)ccc2c(=O)c(Oc3ccccc3OC)c(C)oc12 13.5%
Cc1c(-c2ccc(F)cc2)[n+](=O)c(-c2ccc(F)cc2)c(C)n1[O-] 17.5%
CC(C)(C)c1ccc(C(=O)NNC(=S)NCc2ccco2)cc1 12.7%
Cc1ccccc1Nc1c(-c2cccnc2)nc2ccccn12 11.7%
c1ccc(-c2nc3ccccn3c2NC2CCCC2)nc1 35%
Cc1ccc2nc(-c3ccccn3)c(Nc3ccccc3C)n2c1 16.6%
Cc1ccc2nc(-c3ccncc3)c(NC3CCCC3)n2c1 11.4%
CCCCCCC(=O)Oc1cccc(N2C(=O)C3CCCCC3C2=O)c1 (configuration not stated) 4.91%
CCOC(=O)N1CCN(S(=O)(=O)c2ccc(OCC(=O)OC)c(Cl)c2)CC1 -13.8%
N#C/C(=C\c1ccc2c(c1)OCO2)C(=O)NCc1ccco1 6.96%
CC(c1ccccc1)N1CCC(CNC(=S)Nc2cccc(Cl)c2)C1 (configuration not stated) 16.7%
O=c1c(O[C@@H]2O[C@H](CO)[C@H](O)[C@H](O)[C@H]2O)c(-c2ccc(O)c(O)c2)oc2cc(O)cc(O)c12 -2.68%
O=c1c(OC2OC(CO)C(O)C(O)C2OC2OC(CO)C(O)C(O)C2OC2OC(CO)C(O)C(O)C2O)c(-c2ccc(O)c(O)c2)oc2cc(O)cc(O)c12 (configuration not stated) 7.41%
CC1OC(OC2C(Oc3c(-c4ccc(O)cc4)oc4cc(O)cc(O)c4c3=O)OC(COC3O[C@@H](C)[C@H](O)[C@@H](O)C3O)C(O)C2O)C(O)C(O)C1O (some centres not stated) 3.2%
O=c1c(O[C@@H]2O[C@H](CO)[C@@H](O)[C@H](O)[C@H]2O)c(-c2ccc(O)c(O)c2)oc2cc(O)cc(O)c12 2.85%
C[C@@H]1O[C@@H](OC[C@H]2O[C@@H](Oc3c(-c4ccc(O)c(O)c4)oc4cc(O)cc(O)c4c3=O)[C@H](O)[C@@H](O)[C@@H]2O)[C@H](O)[C@H](O)[C@H]1O 5.24%
C[C@@H]1O[C@@H](OC[C@H]2O[C@@H](Oc3c(-c4ccc(O)cc4)oc4cc(O)cc(O)c4c3=O)[C@H](O)[C@@H](O)[C@@H]2O)[C@H](O)[C@H](O)[C@H]1O 10%
